# Laboratory results as given in ChEMBL document CHEMBL3988442, “University of Dundee, Small-Polar-MMV Screening Library” (2021).
# Out of some 66,000 compounds screened, about 960 (1.5%) showed an effect of 50% or more. For the sample, strong results were picked, then their nearest neighbours and some compounds at random.
# Test system: Trypanosoma brucei
# Test: Trypanosoma brucei 72 hour study
# Format: functional, organism-based
# Set-up: scale not given: in the data most compounds retested in dose-response had high values
smiles,measurement,setting,value
CN(C)CC1CN(C(=O)CCc2ccccc2)Cc2nccn2C1.O=C(O)C(F)(F)F (stereo not given),Percent Effect,"30 µM, 30.03 µM",-27.78%
O=C1O[C@@H]2CN(CCc3ccccc3)C[C@@H]2N1CCCN1CCOCC1,Percent Effect,"30 µM, 30.03 µM",-26.55%
O=C1O[C@@H]2CN(Cc3ccncc3)C[C@@H]2N1CCCN1CCOCC1,Percent Effect,"30 µM, 30.03 µM",-21.02%
O=C1O[C@@H]2CN(Cc3ccccc3)C[C@@H]2N1CCCN1CCOCC1,Percent Effect,"30 µM, 30.03 µM",65.91%
CC(C)CC(=O)N1CC[C@@H]2[C@H](CC1)N(Cc1cccnc1)CCS2(=O)=O.O=C(O)C(F)(F)F.O=C(O)C(F)(F)F,Percent Effect,"30.3 µM, […]",-39.88%
Cc1cccc(CN(Cc2ccccn2)Cc2ncc(C(C)(C)C)o2)c1,Percent Effect,"30.3 µM, […]",99.39%
CCN(Cc1cccc(Cl)c1)Cc1ncc(C(C)(C)C)o1,Percent Effect,"30.3 µM, […]",-76.17%
Cc1cccc(CN(Cc2ccccn2)S(=O)(=O)N(C)C)c1,Percent Effect,"30.3 µM, […]",5.656%
Cc1ccc(SCCCNC(=O)c2cn([C@H]3CC[C@@H](N)CC3)nn2)cc1,Percent Effect,"30.3 µM, […]",59.21%
CCN(CCSc1ccccc1)C(=O)c1cn([C@H]2CC[C@@H](N)CC2)nn1,Percent Effect,"30.3 µM, […]",-71.42%
Cc1ccc(SCCN(C)C(=O)c2cn([C@H]3CC[C@@H](N)CC3)nn2)cc1,Percent Effect,"30.3 µM, […]",-119%
CCCc1nc(CN2CCCCC2Cn2cncn2)cs1 (stereo not given),Percent Effect,"30.3 µM, […]",101.4%
same,Percent Effect,"10 mM, 10 mM as filed; unlikely as a test dose",-40.08%
CCCc1nc(CN2CCCC2Cn2cncn2)cs1 (stereo not given),Percent Effect,"30 µM, 30.03 µM",2.721%
CC(C)c1nc(CN2CCCCC2)cs1,Percent Effect,"30 µM, 30.03 µM",11.44%
CC(=O)Nc1nc(CN2CCCC2Cn2cncn2)cs1 (stereo not given),Percent Effect,"30 µM, 30.03 µM",3.686%
CC(=O)Nc1nc(CN2CCCC2Cn2cccn2)cs1 (stereo not given),Percent Effect,"30.3 µM, […]",98.13%
CN(C)C(=O)Cc1nc(CN2CCCC2Cn2cccn2)cs1 (stereo not given),Percent Effect,"30.3 µM, […]",-75.86%
CN(C)C(=O)Cc1nc(CN2CCCCC2Cn2cccn2)cs1 (stereo not given),Percent Effect,"30 µM, 30.03 µM",-14.9%
CCCc1nc(CN2CCCC2Cn2cccn2)cs1 (stereo not given),Percent Effect,"30.3 µM, […]",100.2%
CC(C)c1nc(CN2CCCCC2Cn2cncn2)cs1 (stereo not given),Percent Effect,"30.3 µM, […]",7.247%
same,Percent Effect,"10 mM, 10 mM as filed; unlikely as a test dose",-40.32%
CN(C)C(=O)Cc1nc(CN2CCCCC2Cn2cncn2)cs1 (stereo not given),Percent Effect,"30.3 µM, […]",-54.68%
CC(C)c1nc(CN2CCCC2CN2CCCC2)cs1 (stereo not given),Percent Effect,"30.3 µM, […]",99.84%
CC(=O)Nc1nc(CN2CCCCC2Cn2cccn2)cs1 (stereo not given),Percent Effect,"30 µM, 30.03 µM",16.1%
CN(C)Cc1nc(-n2cnc(C(=O)NCC3CC3)c2)n2ccccc12,Percent Effect,"30.3 µM, […]",-8.964%
CN1C(=O)CC(C(=O)O)C12CCN(c1ccc3ccccc3n1)CC2 (stereo not given),Percent Effect,"30 µM, 30.03 µM",-0.482%
COc1ccc(CC(=O)N2CC(=O)NCC(C)(C)C2)cc1,Percent Effect,"30.3 µM, […]",-15.32%
O=C(NC[C@@H]1C[C@@H]2CN(C(=O)CO)C[C@H]2O1)c1ccsc1,Percent Effect,"30.3 µM, […]",-12.73%
Cc1nn(C)c(C)c1S(=O)(=O)N1CC[C@@H]2O[C@@H](C)C[C@H]2C1.O=C(O)C(F)(F)F,Percent Effect,"30.3 µM, […]",5.348%
CN(C)CCN1C(=O)CCC12CCCN(C(=O)C1CC=CC1)CC2.O=C(O)C(F)(F)F (stereo not given),Percent Effect,"30.3 µM, […]",14.28%
Cc1ccc(OCC2CCCN(c3nc(CO)cs3)C2)cc1 (stereo not given),Percent Effect,"30 µM, 30.03 µM",49.4%
COc1ccc(OCC2CCCN(c3nc(CO)cs3)C2)cc1 (stereo not given),Percent Effect,"30 µM, 30.03 µM",85.11%
OCc1csc(N2CCCC(COc3cccc(F)c3)C2)n1 (stereo not given),Percent Effect,"30 µM, 30.03 µM",-13.56%
Cc1nc2cc(-c3nccn3C)nn2c(N2CCCC(O)C2)c1C.Cl (stereo not given),Percent Effect,"30.3 µM, […]",-11.86%
Cc1nc2cc(-c3nccn3C)nn2c(N2CCCC(CO)C2)c1C (stereo not given),Percent Effect,"30.3 µM, […]",21.68%
CCc1c(C)nc2cc(-c3nccn3C)nn2c1N1CCCC(CO)C1 (stereo not given),Percent Effect,"30.3 µM, […]",50.14%
Cc1ccc(CN2CCOC3(COCCN(CCN(C)C)C3)C2)o1.O=C(O)C(F)(F)F.O=C(O)C(F)(F)F.O=C(O)C(F)(F)F (stereo not given),Percent Effect,"30 µM, 30.03 µM",20.44%
OC(CNC1CCSCC1)c1cccc(OCc2ccccc2)c1 (stereo not given),Percent Effect,"30 µM, 30.03 µM",-20.69%
OC(CNC1CCOCC1)c1cccc(OCc2ccccc2)c1 (stereo not given),Percent Effect,"30 µM, 30.03 µM",-36.97%
CN1CCC(NCC(O)c2cccc(OCc3ccccc3)c2)CC1 (stereo not given),Percent Effect,"30 µM, 30.03 µM",101.3%
Cl.c1cc(NCc2ccncc2)nc(C2CCCN2)c1 (stereo not given),Percent Effect,"30.3 µM, […]",7.613%
Cc1ccc(-n2ncc3c2CCCC3N)cc1C (stereo not given),Percent Effect,"30 µM, 30.03 µM",-37.31%
Cc1cc(C)cc(-n2ncc3c2CCCC3N)c1 (stereo not given),Percent Effect,"30 µM, 30.03 µM",-36.85%
CC(C)(C)c1ccc(-n2ncc3c2CCCC3N)cc1 (stereo not given),Percent Effect,"30 µM, 30.03 µM",97.82%
CN(C)C(=O)C1CCN(C2CCN(CC3CC3)CC2)CC1.O=C(O)C(F)(F)F.O=C(O)C(F)(F)F,Percent Effect,"30.3 µM, […]",-10.13%
CCc1nc(C2CCCN2C(=O)c2ccc3c(c2)nnn3C)no1 (stereo not given),Percent Effect,10 µM,-25.38%
same,Percent Effect,"30.3 µM, […]",-22.91%
c1ccc(-c2nc(CN3CCCC3Cn3cncn3)no2)cc1 (stereo not given),Percent Effect,"30.3 µM, […]",6.98%
N#Cc1cc(Cl)ccc1N1CCN(C(=O)C2CCC2)CC1,Percent Effect,"30.3 µM, […]",81.04%
CCN(CC)C(=O)C1CCN(c2ccc(Cl)cc2C#N)CC1,Percent Effect,"30.3 µM, […]",-5.722%
CC1CCN(C(=O)C2CCN(c3ccc(Cl)cc3C#N)CC2)CC1,Percent Effect,"30.3 µM, […]",28.97%
O=C(O)C(F)(F)F.O=C(c1cccnc1)N1CCC2(CC1)COCCN(c1ncccn1)C2,Percent Effect,"30 µM, 30.03 µM",-13.17%
COc1ccc(N2Cc3nc(N)ncc3C2=O)cc1Cl,Percent Effect,"30 µM, 30.03 µM",-4.562%
Cc1cc(S(=O)(=O)NCC(C)(C)N)c(F)cc1F.Cl,Percent Effect,"30 µM, 30.03 µM",-16.3%
CC(C)Nc1nc2c(cc1C(=O)NCC1CC1)CCNCC2.O=C(O)C(F)(F)F.O=C(O)C(F)(F)F,Percent Effect,"30 µM, 30.03 µM",-26.83%
CC(C)CNc1nc2c(cc1C(=O)NCC1CC1)CCNCC2,Percent Effect,"30 µM, 30.03 µM",100.1%
CNC(=O)c1cc2c(nc1NCC1CC1)CCNCC2,Percent Effect,"30 µM, 30.03 µM",-38.29%
O=C(O)C(F)(F)F.O=C1CCCN1Cc1nnc2n1CCN(Cc1ccccn1)CC2,Percent Effect,"30.3 µM, […]",-8.188%
Cc1cc(C[C@@H]2CCC[C@H]2NCc2c[nH]nc2-c2ccccc2)on1.O=C(O)CC(O)(CC(=O)O)C(=O)O,Percent Effect,"30.3 µM, […]",19.9%
CNC(=O)c1cc2c(nc1NCC(C)C)CCN(c1ncccn1)CC2.O=C(O)C(F)(F)F,Percent Effect,"30.3 µM, […]",98.85%
CNC(=O)c1cc2c(nc1NCC(C)C)CCN(C)CC2.O=C(O)C(F)(F)F.O=C(O)C(F)(F)F,Percent Effect,"30.3 µM, […]",-104.3%
CNC(=O)c1cc2c(nc1NCC(C)C)CCN(c1ccncn1)CC2.O=C(O)C(F)(F)F,Percent Effect,"30 µM, 30.03 µM",-20.72%
O=C(CSc1ccc2c(c1)OCCO2)NS(=O)(=O)c1ccccc1F,Percent Effect,"30 µM, 30.03 µM",-24.23%
O=C(CSc1ccc(F)c(F)c1)NS(=O)(=O)c1ccc2c(c1)OCCO2,Percent Effect,"30 µM, 30.03 µM",-8.026%
O=C(CSc1ccc2c(c1)OCCO2)NS(=O)(=O)c1cc(F)ccc1F,Percent Effect,"30 µM, 30.03 µM",61.54%
CN1C(=O)CC(c2ccccc2)C12CCN(CC1CCOCC1)CC2.O=C(O)C(F)(F)F (stereo not given),Percent Effect,"30.3 µM, […]",-3.358%
O=C(O)C(F)(F)F.O=C(O)C(F)(F)F.O=c1cc(Cn2cncn2)nc2n1CCCN(CCN1CCCC1)C2,Percent Effect,"30 µM, 30.03 µM",14.15%
COCCN1CCCn2c(nc(Cn3cncn3)cc2=O)C1.O=C(O)C(F)(F)F,Percent Effect,"30 µM, 30.03 µM",64.46%
O=C(O)C(F)(F)F.O=c1cc(Cn2cncn2)nc2n1CCCN(Cc1ccc(F)cc1)C2,Percent Effect,"30 µM, 30.03 µM",27.77%
O=C(O)C(F)(F)F.c1cnc(NCc2nnn3c2CN(CC2CC2)CCC3)nc1,Percent Effect,"30.3 µM, […]",-52.08%
Cc1nn(C)c(N(C)C)c1CNC1CCc2cc(F)ccc21.Cl (stereo not given),Percent Effect,10 µM,-39.72%
Cn1cccc1C(=O)N1CCc2ncc(Cn3cccn3)n2CC1,Percent Effect,"30 µM, 30.03 µM",59.24%
Cc1ccc(C(=O)N2CCc3ncc(Cn4cccn4)n3CC2)cn1,Percent Effect,"30.3 µM, […]",-7.438%
O=C(c1ccoc1)N1CCc2ncc(Cn3cccn3)n2CC1,Percent Effect,"30.3 µM, […]",-11.59%
CS(=O)(=O)NCc1cncc2c1CCN(C(=O)c1cccnc1)C2.Cl.Cl,Percent Effect,"30.3 µM, […]",-7.257%
COCC1CN(Cc2ccoc2)Cc2nnn(C)c21.O=C(O)C(F)(F)F (stereo not given),Percent Effect,"30 µM, 30.03 µM",-46.26%
CCc1c(C)nc2cc(C3CCN(Cc4cccc(F)c4)C3)nn2c1O (stereo not given),Percent Effect,"30.3 µM, […]",27.1%
CCc1c(C)nc2cc(C3CCN(CCc4ccccc4)C3)nn2c1O (stereo not given),Percent Effect,"30.3 µM, […]",58.63%
CCc1c(C)nc2cc(C3CCN(Cc4cccnc4)C3)nn2c1O (stereo not given),Percent Effect,"30.3 µM, […]",7.415%
